# Laboratory results reported in the supplement of paper PMC4466140.
# B1: unnamed (peptide)
# chain: YLTRPLPSTPNEDSR
# B2: unnamed (peptide)
# chain: PPPPPPPPPPLPQSL
# Key:
# Assay in all cases: SPOT peptide array binding signal intensity (averaged, normalized) (arbitrary units (background-subtracted, floor 0; scale differs between SH3 domains)); higher = stronger binding of the SH3 domain to the peptide
# AgAbp1 = biological target: AgAbp1
# Summary of the method: (§1)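 GST-SH3 fusions from four yeast species, purified on glutathione Sepharose, were incubated at 10 μg/ml overnight at 4°C on membranes of synthetic 15-mer peptides in which cysteines were replaced with serines. Binding signal is the normalized, background-subtracted spot intensity averaged over replicates, in domain-specific arbitrary units.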
# AgBbc1 = biological target: AgBbc1
# Summary of the method: as §1
# AgBem1-D1 = biological target: AgBem1-D1
# Summary of the method: as §1
# AgBzz1-D1 = biological target: AgBzz1-D1
# Summary of the method: as §1
# AgBzz1-D2 = biological target: AgBzz1-D2
# Summary of the method: as §1
# AgCyk3 = biological target: AgCyk3
# Summary of the method: as §1
# AgFus1 = biological target: AgFus1
# Summary of the method: as §1
# AgHof1 = biological target: AgHof1
# Summary of the method: as §1
# AgHse1 = biological target: AgHse1
# Summary of the method: as §1
# AgLsb1 = biological target: AgLsb1
# Summary of the method: as §1
# AgLsb4 = biological target: AgLsb4
# Summary of the method: as §1
# AgMyo5 = biological target: AgMyo5
# Summary of the method: as §1
# AgNbp2 = biological target: AgNbp2
# Summary of the method: as §1
# AgRvs167 = biological target: AgRvs167
# Summary of the method: as §1
# AgSho1 = biological target: AgSho1
# Summary of the method: as §1
# AgSla1-D1-D2 = biological target: AgSla1-D1-D2
# Summary of the method: as §1
# AgSla1-D3 = biological target: AgSla1-D3
# Summary of the method: as §1
# CaAbp1-D1 = biological target: CaAbp1-D1
# Summary of the method: as §1
# CaAbp1-D2 = biological target: CaAbp1-D2
# Summary of the method: as §1
# CaBbc1 = biological target: CaBbc1
# Summary of the method: as §1
# CaBem1-D1 = biological target: CaBem1-D1
# Summary of the method: as §1
# CaBzz1-D1 = biological target: CaBzz1-D1
# Summary of the method: as §1
# CaBzz1-D2 = biological target: CaBzz1-D2
# Summary of the method: as §1
# CaCyk3 = biological target: CaCyk3
# Summary of the method: as §1
# CaFus1 = biological target: CaFus1
# Summary of the method: as §1
# CaHof1 = biological target: CaHof1
# Summary of the method: as §1
# CaHse1 = biological target: CaHse1
# Summary of the method: as §1
# CaLsb1 = biological target: CaLsb1
# Summary of the method: as §1
# CaLsb4 = biological target: CaLsb4
# Summary of the method: as §1
# CaMyo5 = biological target: CaMyo5
# Summary of the method: as §1
# CaNbp2 = biological target: CaNbp2
# Summary of the method: as §1
# CaRvs167 = biological target: CaRvs167
# Summary of the method: as §1
# CaRvs167-3 = biological target: CaRvs167-3
# Summary of the method: as §1
# CaSho1 = biological target: CaSho1
# Summary of the method: as §1
# CaSla1-D1-D2 = biological target: CaSla1-D1-D2
# Summary of the method: as §1
# CaSla1-D3 = biological target: CaSla1-D3
# Summary of the method: as §1
# ScAbp1 = biological target: ScAbp1
# Summary of the method: as §1
# ScBbc1 = biological target: ScBbc1
# Summary of the method: as §1
# ScBem1-D1 = biological target: ScBem1-D1
# Summary of the method: as §1
# ScBzz1-D1 = biological target: ScBzz1-D1
# Summary of the method: as §1
# ScBzz1-D2 = biological target: ScBzz1-D2
# Summary of the method: as §1
# ScCyk3 = biological target: ScCyk3
# Summary of the method: as §1
# ScFus1 = biological target: ScFus1
# Summary of the method: as §1
# ScHof1 = biological target: ScHof1
# Summary of the method: as §1
# ScHse1 = biological target: ScHse1
# Summary of the method: as §1
# ScLsb1 = biological target: ScLsb1
# Summary of the method: as §1
# ScLsb2 = biological target: ScLsb2
# Summary of the method: as §1
# ScLsb3 = biological target: ScLsb3
# Summary of the method: as §1
# ScLsb4 = biological target: ScLsb4
# Summary of the method: as §1
# ScMyo3 = biological target: ScMyo3
# Summary of the method: as §1
# ScMyo5 = biological target: ScMyo5
# Summary of the method: as §1
# ScNbp2 = biological target: ScNbp2
# Summary of the method: as §1
# ScPex13 = biological target: ScPex13
# Summary of the method: as §1
# ScRvs167 = biological target: ScRvs167
# Summary of the method: as §1
# ScSho1 = biological target: ScSho1
# Summary of the method: as §1
# ScSla1-D1-D2 = biological target: ScSla1-D1-D2
# Summary of the method: as §1
# ScSla1-D3 = biological target: ScSla1-D3
# Summary of the method: as §1
# SpAbp1-D1 = biological target: SpAbp1-D1
# Summary of the method: as §1
# SpBbc1 = biological target: SpBbc1
# Summary of the method: as §1
# SpBzz1-D1 = biological target: SpBzz1-D1
# Summary of the method: as §1
# SpBzz1-D2 = biological target: SpBzz1-D2
# Summary of the method: as §1
# SpCyk3 = biological target: SpCyk3
# Summary of the method: as §1
# SpHof1 = biological target: SpHof1
# Summary of the method: as §1
# SpHof1-2 = biological target: SpHof1-2
# Summary of the method: as §1
# SpHof1-3 = biological target: SpHof1-3
# Summary of the method: as §1
# SpHse1 = biological target: SpHse1
# Summary of the method: as §1
# SpLsb1 = biological target: SpLsb1
# Summary of the method: as §1
# SpLsb4 = biological target: SpLsb4
# Summary of the method: as §1
# SpMyo1 = biological target: SpMyo1
# Summary of the method: as §1
# SpNbp2 = biological target: SpNbp2
# Summary of the method: as §1
# SpPex13 = biological target: SpPex13
# Summary of the method: as §1
# SpRvs167 = biological target: SpRvs167
# Summary of the method: as §1
# SpSla1-D1-D2 = biological target: SpSla1-D1-D2
# Summary of the method: as §1
# SpSla1-D3 = biological target: SpSla1-D3
# Summary of the method: as §1
binder,measurement,setting,value
B1,SPOT peptide array binding signal intensity,AgAbp1,7
same,SPOT peptide array binding signal intensity,AgBbc1,39.5
same,SPOT peptide array binding signal intensity,AgBem1-D1,≤ 0
same,SPOT peptide array binding signal intensity,AgBzz1-D1,17.5
same,SPOT peptide array binding signal intensity,AgBzz1-D2,≤ 0
same,SPOT peptide array binding signal intensity,AgCyk3,42
same,SPOT peptide array binding signal intensity,AgFus1,≤ 0
same,SPOT peptide array binding signal intensity,AgHof1,13.2
same,SPOT peptide array binding signal intensity,AgHse1,≤ 0
same,SPOT peptide array binding signal intensity,AgLsb1,96
same,SPOT peptide array binding signal intensity,AgLsb4,853
same,SPOT peptide array binding signal intensity,AgMyo5,2.25
same,SPOT peptide array binding signal intensity,AgNbp2,≤ 0
same,SPOT peptide array binding signal intensity,AgRvs167,404
same,SPOT peptide array binding signal intensity,AgSho1,1790
same,SPOT peptide array binding signal intensity,AgSla1-D1-D2,1
same,SPOT peptide array binding signal intensity,AgSla1-D3,≤ 0
same,SPOT peptide array binding signal intensity,CaAbp1-D1,11
same,SPOT peptide array binding signal intensity,CaAbp1-D2,7
same,SPOT peptide array binding signal intensity,CaBbc1,134
same,SPOT peptide array binding signal intensity,CaBem1-D1,≤ 0
same,SPOT peptide array binding signal intensity,CaBzz1-D1,42
same,SPOT peptide array binding signal intensity,CaBzz1-D2,12.5
same,SPOT peptide array binding signal intensity,CaCyk3,8
same,SPOT peptide array binding signal intensity,CaFus1,≤ 0
same,SPOT peptide array binding signal intensity,CaHof1,69.8
same,SPOT peptide array binding signal intensity,CaHse1,28.5
same,SPOT peptide array binding signal intensity,CaLsb1,≤ 0
same,SPOT peptide array binding signal intensity,CaLsb4,406
same,SPOT peptide array binding signal intensity,CaMyo5,≤ 0
same,SPOT peptide array binding signal intensity,CaNbp2,≤ 0
same,SPOT peptide array binding signal intensity,CaRvs167,144
same,SPOT peptide array binding signal intensity,CaRvs167-3,≤ 0
same,SPOT peptide array binding signal intensity,CaSho1,1020
same,SPOT peptide array binding signal intensity,CaSla1-D1-D2,≤ 0
same,SPOT peptide array binding signal intensity,CaSla1-D3,≤ 0
same,SPOT peptide array binding signal intensity,ScAbp1,3.5
same,SPOT peptide array binding signal intensity,ScBbc1,5
same,SPOT peptide array binding signal intensity,ScBem1-D1,≤ 0
same,SPOT peptide array binding signal intensity,ScBzz1-D1,6.5
same,SPOT peptide array binding signal intensity,ScBzz1-D2,14
same,SPOT peptide array binding signal intensity,ScCyk3,≤ 0
same,SPOT peptide array binding signal intensity,ScFus1,≤ 0
same,SPOT peptide array binding signal intensity,ScHof1,9.5
same,SPOT peptide array binding signal intensity,ScHse1,≤ 0
same,SPOT peptide array binding signal intensity,ScLsb1,20
same,SPOT peptide array binding signal intensity,ScLsb2,2.5
same,SPOT peptide array binding signal intensity,ScLsb3,3260
same,SPOT peptide array binding signal intensity,ScLsb4,706
same,SPOT peptide array binding signal intensity,ScMyo3,3
same,SPOT peptide array binding signal intensity,ScMyo5,≤ 0
same,SPOT peptide array binding signal intensity,ScNbp2,≤ 0
same,SPOT peptide array binding signal intensity,ScPex13,992
same,SPOT peptide array binding signal intensity,ScRvs167,417
same,SPOT peptide array binding signal intensity,ScSho1,3780
same,SPOT peptide array binding signal intensity,ScSla1-D1-D2,17.5
same,SPOT peptide array binding signal intensity,ScSla1-D3,1
same,SPOT peptide array binding signal intensity,SpAbp1-D1,≤ 0
same,SPOT peptide array binding signal intensity,SpBbc1,≤ 0
same,SPOT peptide array binding signal intensity,SpBzz1-D1,74.5
same,SPOT peptide array binding signal intensity,SpBzz1-D2,≤ 0
same,SPOT peptide array binding signal intensity,SpCyk3,150
same,SPOT peptide array binding signal intensity,SpHof1,2260
same,SPOT peptide array binding signal intensity,SpHof1-2,1610
same,SPOT peptide array binding signal intensity,SpHof1-3,776
same,SPOT peptide array binding signal intensity,SpHse1,1.75
same,SPOT peptide array binding signal intensity,SpLsb1,1
same,SPOT peptide array binding signal intensity,SpLsb4,2190
same,SPOT peptide array binding signal intensity,SpMyo1,60.2
same,SPOT peptide array binding signal intensity,SpNbp2,≤ 0
same,SPOT peptide array binding signal intensity,SpPex13,1.5
same,SPOT peptide array binding signal intensity,SpRvs167,777
same,SPOT peptide array binding signal intensity,SpSla1-D1-D2,9
same,SPOT peptide array binding signal intensity,SpSla1-D3,≤ 0
B2,SPOT peptide array binding signal intensity,AgAbp1,6.5
same,SPOT peptide array binding signal intensity,AgBbc1,≤ 0
same,SPOT peptide array binding signal intensity,AgBem1-D1,≤ 0
same,SPOT peptide array binding signal intensity,AgBzz1-D1,23.5
same,SPOT peptide array binding signal intensity,AgBzz1-D2,≤ 0
same,SPOT peptide array binding signal intensity,AgCyk3,1
same,SPOT peptide array binding signal intensity,AgFus1,≤ 0
same,SPOT peptide array binding signal intensity,AgHof1,366
same,SPOT peptide array binding signal intensity,AgHse1,18
same,SPOT peptide array binding signal intensity,AgLsb1,≤ 0
same,SPOT peptide array binding signal intensity,AgLsb4,≤ 0
same,SPOT peptide array binding signal intensity,AgMyo5,561
same,SPOT peptide array binding signal intensity,AgNbp2,33
same,SPOT peptide array binding signal intensity,AgRvs167,≤ 0
same,SPOT peptide array binding signal intensity,AgSho1,3
same,SPOT peptide array binding signal intensity,AgSla1-D1-D2,1
same,SPOT peptide array binding signal intensity,AgSla1-D3,1.5
same,SPOT peptide array binding signal intensity,CaAbp1-D1,29.5
same,SPOT peptide array binding signal intensity,CaAbp1-D2,≤ 0
same,SPOT peptide array binding signal intensity,CaBbc1,≤ 0
same,SPOT peptide array binding signal intensity,CaBem1-D1,5
same,SPOT peptide array binding signal intensity,CaBzz1-D1,2040
same,SPOT peptide array binding signal intensity,CaBzz1-D2,268
same,SPOT peptide array binding signal intensity,CaCyk3,1
same,SPOT peptide array binding signal intensity,CaFus1,23
same,SPOT peptide array binding signal intensity,CaHof1,0.75
same,SPOT peptide array binding signal intensity,CaHse1,2.25
same,SPOT peptide array binding signal intensity,CaLsb1,0.5
same,SPOT peptide array binding signal intensity,CaLsb4,≤ 0
same,SPOT peptide array binding signal intensity,CaMyo5,156
